Holding throughout (design): scale not given: direction of the effect not stated beside the values
Assay [1] addresses Protein translocase subunit SecA (Escherichia coli (strain K12)) (UniProt P10408). Description: Assay to Identify E. coli SecA ATPase Inhibitors. It is filed as functional. As to conditions: 30 µM.
The target in assay [2] is T1, Ubiquitin-activating enzyme e1, putative (Leishmania donovani (strain BPK282A1)) (UniProt E9BSI1).
T1 sequence (whole entry): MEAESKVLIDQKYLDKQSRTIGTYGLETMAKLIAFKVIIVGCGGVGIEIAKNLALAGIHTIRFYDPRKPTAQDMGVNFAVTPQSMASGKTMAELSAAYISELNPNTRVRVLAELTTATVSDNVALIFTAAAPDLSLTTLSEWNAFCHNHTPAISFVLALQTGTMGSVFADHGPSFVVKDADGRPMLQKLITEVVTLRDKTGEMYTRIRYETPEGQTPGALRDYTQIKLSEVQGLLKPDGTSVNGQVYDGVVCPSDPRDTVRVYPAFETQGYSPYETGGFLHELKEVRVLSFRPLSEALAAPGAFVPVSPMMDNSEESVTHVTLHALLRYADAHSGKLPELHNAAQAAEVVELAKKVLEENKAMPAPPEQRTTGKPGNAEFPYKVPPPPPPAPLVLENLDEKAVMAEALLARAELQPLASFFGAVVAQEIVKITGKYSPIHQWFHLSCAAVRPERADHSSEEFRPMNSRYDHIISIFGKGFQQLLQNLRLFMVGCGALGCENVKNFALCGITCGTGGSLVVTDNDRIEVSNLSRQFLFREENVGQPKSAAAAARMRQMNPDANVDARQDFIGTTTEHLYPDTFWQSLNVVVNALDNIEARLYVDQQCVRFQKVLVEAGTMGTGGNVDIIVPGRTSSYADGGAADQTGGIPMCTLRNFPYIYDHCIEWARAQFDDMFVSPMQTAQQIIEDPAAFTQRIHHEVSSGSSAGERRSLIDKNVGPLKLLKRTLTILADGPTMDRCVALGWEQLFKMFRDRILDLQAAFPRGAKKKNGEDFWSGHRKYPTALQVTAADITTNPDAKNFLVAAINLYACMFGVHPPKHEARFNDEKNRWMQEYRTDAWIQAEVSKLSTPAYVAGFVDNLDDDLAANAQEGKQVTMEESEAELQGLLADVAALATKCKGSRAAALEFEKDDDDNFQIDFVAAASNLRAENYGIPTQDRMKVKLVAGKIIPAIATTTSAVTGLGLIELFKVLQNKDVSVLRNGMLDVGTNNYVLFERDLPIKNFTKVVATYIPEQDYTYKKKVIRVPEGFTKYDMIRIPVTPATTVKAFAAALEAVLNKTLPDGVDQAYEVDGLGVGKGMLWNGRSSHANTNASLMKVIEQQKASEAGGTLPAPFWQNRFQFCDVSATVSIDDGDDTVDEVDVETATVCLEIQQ
Description: Leishmania donovani Ubiquitin Activating Enzyme (LdE1). It counts as functional. As to conditions: 30 µM.

The target in assay [3] is AMP-activated protein kinase, AMPK (Homo sapiens) (UniProt P54646+O43741+P54619+Q9UGJ0+Q9Y478+Q13131+Q9UGI9). Description: AMP-dependent Kinase enzyme assay. An in vitro enzyme assay that detects ADP turnover that is directly proportional to AMPK activity. This uses naive AMPK that is activated during the assay with MK-8722. The note with it: 30 µM. It counts as functional.

Assay [4] has as its target Sialic acid-binding Ig-like lectin 9 (Homo sapiens) (UniProt Q9Y336). Description: Hs-Siglec9 ALPHAscreen SOP 20170721. The note with it: 10 µM. In general terms: Alpha assays give light when donor and acceptor beads are brought close together.
A further assay has as its system Trypanosoma cruzi. As to the kind of experiment: Trypanosoma cruzi phosphomannomutase and mannose-1-phosphate guanylyltransferase assay. It is filed as functional. The note with it: 10 µM.
Assay [5] addresses T2, Arginase-2, mitochondrial (Homo sapiens) (UniProt P78540).
T2 sequence (whole entry): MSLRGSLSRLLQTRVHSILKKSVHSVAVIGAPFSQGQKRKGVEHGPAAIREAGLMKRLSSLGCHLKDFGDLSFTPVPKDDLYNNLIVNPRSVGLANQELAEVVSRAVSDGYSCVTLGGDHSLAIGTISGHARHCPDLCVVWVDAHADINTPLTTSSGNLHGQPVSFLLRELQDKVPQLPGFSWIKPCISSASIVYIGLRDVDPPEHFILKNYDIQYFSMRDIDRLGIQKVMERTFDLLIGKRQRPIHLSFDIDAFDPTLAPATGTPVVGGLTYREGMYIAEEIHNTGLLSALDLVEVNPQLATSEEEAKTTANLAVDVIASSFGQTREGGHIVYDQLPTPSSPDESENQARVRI
Description: in vitro enzyme assay to detect the production of urea directly proportional to the activity of Arginase II. Note: in the data most compounds retested in dose-response had high values. It counts as functional. As to conditions: 33.3 µM.

For assay [6], the target named is T3, Proteasome subunit beta (Trypanosoma cruzi) (UniProt O96673).
T3 sequence (whole entry): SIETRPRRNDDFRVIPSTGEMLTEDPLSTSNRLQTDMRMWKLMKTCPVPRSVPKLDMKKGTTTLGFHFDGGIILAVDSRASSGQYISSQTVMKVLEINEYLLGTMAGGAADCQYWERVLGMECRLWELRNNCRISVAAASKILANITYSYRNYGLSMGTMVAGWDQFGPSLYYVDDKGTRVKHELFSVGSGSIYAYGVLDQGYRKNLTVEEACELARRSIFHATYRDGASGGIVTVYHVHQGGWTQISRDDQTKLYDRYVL
As to the kind of experiment: Trypanosoma cruzi proteasome chymotrypsin-like activity (TcProtChymo) assay. Note: in the data most compounds retested in dose-response had high values. It is filed as functional. The note with it: 9.37 µM.

Another assay is filed under the species Homo sapiens. Description: To identify inhibition of the IFN signalling (Jak-Stat) pathway via expression of an eGFP reporter gene under the control of an IFN-stimulated response element (ISRE) containing MxA promoter. It counts as functional. The note with it: 30 µM.
Assay [7] deals with T4, Tyrosyl-tRNA synthetase, putative (Trypanosoma cruzi (strain CL Brener)) (UniProt Q4DSP6).
T4 sequence (whole entry): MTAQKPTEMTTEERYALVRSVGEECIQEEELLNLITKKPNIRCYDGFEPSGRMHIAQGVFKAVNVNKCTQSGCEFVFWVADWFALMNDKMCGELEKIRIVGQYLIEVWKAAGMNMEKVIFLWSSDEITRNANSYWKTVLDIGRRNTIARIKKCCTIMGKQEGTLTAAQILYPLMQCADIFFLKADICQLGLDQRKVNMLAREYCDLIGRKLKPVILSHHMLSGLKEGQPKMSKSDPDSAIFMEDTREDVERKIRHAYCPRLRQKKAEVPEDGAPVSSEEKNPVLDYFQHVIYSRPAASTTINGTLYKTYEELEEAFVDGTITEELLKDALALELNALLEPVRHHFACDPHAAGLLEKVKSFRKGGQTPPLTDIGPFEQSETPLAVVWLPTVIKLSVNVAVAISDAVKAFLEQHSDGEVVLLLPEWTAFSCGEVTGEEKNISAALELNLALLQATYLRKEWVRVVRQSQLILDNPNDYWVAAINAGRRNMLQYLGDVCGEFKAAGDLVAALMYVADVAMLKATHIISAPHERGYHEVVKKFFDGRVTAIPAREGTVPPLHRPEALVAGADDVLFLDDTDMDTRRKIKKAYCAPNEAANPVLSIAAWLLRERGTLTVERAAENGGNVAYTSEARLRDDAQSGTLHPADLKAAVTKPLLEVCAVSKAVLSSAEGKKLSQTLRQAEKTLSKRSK
Description: Trypanosoma cruzi tyrosyl tRNA synthetase (TcYRS) _High Tyrosine SOP. Note: in the data most compounds retested in dose-response had high values. The note with it: 30 µM. It counts as functional.

The target of assay [8] is T4, Tyrosyl-tRNA synthetase, putative (Trypanosoma cruzi (strain CL Brener)). Description: Trypanosoma cruzi tyrosyl tRNA synthetase (TcYRS) SOP. As to conditions: 30 µM. It is filed as functional.
Assay [9] concerns the target Chromo domain-containing protein 1 (Saccharomyces cerevisiae (strain ATCC 204508 / S288c) (Baker's yeast)) (UniProt P32657). As to the kind of experiment: ScCHD-1 Enzyme Inhibition Assay. Note: in the data most compounds retested in dose-response had high values. It counts as functional. As to conditions: 30 µM.

For some assays here: Entries with a potency or affinity are not part of this list.

Chain of Sialic acid-binding Ig-like lectin 9 (Homo sapiens) (Q9Y336 whole entry): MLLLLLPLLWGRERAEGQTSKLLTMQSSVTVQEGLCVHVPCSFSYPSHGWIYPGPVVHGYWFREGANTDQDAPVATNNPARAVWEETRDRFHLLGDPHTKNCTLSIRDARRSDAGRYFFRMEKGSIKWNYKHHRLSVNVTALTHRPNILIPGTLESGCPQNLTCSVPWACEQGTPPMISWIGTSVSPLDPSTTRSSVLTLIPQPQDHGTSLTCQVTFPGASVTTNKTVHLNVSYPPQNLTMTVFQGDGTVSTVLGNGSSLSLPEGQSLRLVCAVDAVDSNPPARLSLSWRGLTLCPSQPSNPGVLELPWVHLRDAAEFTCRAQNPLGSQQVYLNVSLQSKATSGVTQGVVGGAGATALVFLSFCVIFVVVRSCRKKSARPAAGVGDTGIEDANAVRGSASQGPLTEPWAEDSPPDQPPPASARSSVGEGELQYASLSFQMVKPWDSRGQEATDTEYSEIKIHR
Chain of Chromo domain-containing protein 1 (Saccharomyces cerevisiae (strain ATCC 204508 / S288c) (Baker's yeast)) (P32657 whole entry, the tested form may be a part): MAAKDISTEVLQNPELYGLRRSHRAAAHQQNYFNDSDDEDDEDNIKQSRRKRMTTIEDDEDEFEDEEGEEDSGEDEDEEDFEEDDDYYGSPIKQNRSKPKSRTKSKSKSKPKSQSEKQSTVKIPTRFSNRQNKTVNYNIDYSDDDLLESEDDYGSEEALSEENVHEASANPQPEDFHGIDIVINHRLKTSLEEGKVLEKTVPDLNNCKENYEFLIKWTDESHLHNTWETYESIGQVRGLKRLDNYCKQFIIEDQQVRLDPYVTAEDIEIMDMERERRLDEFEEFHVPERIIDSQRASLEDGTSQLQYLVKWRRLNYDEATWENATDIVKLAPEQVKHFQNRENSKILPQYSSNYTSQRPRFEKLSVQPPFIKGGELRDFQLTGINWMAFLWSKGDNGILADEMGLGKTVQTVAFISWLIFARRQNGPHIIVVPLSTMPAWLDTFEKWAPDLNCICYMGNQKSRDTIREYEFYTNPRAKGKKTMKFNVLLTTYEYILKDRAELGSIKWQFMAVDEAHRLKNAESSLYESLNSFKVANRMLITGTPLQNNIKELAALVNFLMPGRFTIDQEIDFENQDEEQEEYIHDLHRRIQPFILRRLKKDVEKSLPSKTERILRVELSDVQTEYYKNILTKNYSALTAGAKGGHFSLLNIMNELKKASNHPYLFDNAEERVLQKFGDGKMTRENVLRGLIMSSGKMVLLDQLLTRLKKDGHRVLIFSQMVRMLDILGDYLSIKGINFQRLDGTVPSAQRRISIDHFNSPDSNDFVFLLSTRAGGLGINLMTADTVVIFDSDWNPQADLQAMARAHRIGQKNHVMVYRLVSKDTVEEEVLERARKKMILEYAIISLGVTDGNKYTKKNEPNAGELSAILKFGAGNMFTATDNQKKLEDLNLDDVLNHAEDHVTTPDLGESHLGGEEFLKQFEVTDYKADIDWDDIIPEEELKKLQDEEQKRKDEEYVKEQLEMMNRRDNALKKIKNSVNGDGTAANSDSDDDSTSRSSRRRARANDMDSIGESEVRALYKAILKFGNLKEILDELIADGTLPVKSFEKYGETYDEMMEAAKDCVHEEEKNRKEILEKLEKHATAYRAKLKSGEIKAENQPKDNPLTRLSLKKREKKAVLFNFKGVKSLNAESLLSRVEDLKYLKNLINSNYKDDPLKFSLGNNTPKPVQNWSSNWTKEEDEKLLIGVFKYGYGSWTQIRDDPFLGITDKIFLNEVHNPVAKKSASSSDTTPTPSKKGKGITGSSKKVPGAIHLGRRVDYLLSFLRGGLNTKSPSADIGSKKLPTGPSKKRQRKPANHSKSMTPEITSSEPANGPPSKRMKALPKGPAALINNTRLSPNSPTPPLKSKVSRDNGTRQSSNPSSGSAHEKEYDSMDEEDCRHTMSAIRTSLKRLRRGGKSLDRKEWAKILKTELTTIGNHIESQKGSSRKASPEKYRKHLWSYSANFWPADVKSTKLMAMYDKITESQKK
Chain of Protein translocase subunit SecA (Escherichia coli (strain K12)) (P10408 whole entry): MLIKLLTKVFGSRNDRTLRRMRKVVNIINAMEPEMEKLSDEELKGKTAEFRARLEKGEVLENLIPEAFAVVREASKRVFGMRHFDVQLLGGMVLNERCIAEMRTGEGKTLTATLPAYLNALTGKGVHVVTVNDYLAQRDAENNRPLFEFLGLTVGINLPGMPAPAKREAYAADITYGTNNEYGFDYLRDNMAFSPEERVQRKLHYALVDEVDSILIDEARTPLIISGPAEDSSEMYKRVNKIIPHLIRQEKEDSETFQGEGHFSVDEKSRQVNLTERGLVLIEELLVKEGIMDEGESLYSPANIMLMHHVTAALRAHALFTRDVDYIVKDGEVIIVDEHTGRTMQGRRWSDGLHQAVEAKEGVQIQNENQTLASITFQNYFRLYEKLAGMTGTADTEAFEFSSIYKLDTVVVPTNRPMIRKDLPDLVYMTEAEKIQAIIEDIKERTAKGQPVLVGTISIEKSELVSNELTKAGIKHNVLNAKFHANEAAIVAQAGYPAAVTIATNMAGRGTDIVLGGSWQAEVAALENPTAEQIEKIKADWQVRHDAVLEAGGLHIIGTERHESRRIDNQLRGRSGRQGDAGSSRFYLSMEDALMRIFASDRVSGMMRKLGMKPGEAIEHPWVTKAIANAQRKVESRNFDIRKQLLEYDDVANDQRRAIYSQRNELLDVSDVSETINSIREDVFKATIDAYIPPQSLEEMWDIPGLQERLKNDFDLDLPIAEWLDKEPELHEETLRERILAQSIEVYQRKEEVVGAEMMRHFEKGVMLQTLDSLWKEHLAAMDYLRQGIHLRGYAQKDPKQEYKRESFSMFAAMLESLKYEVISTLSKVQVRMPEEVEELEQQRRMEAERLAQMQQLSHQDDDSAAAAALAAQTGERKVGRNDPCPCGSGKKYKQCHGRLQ

`CCc1nnc(CNCC2CCCN2c2cccnn2)o1` (stereo not given): the Percent Effect was -2.1% in assay [1]; 0% in assay [2]; 0.161% in [3]; 4.6% in [4]; 2.78% in the assay with Trypanosoma cruzi; -2.4% in assay [5]. For the same molecule, the Percent Effect in assay [6] was 5.57%; in the assay listed under Homo sapiens, 3.42%; in assay [7], 8.33%; in [8] it was 11.1%; in assay [9], -4.05%.

Take `Cc1occc1C(=O)N1CCCC2(CCN(CCN3CCCC3)C2=O)C1` (stereo not given): the Percent Effect in [1] is -3.31%; in [2], -2.6%; in assay [3] it was -1.22%; in [4] it was 14.5%; with Trypanosoma cruzi, 6.79%; in assay [5] it was -12.4%. Also, the Percent Effect in assay [6] is 7.82%; in the assay listed under Homo sapiens it was -2.84%; in assay [7], -11.8%; in [8], -11.1%; in [9] it was -0.372%.

Consider `CNS(=O)(=O)c1cccc(CNc2nccc(C(F)(F)F)n2)c1`, for which the Percent Effect in assay [1] was -0.353%; in [2], 16.2%; in assay [3], 14.6%; in assay [4], -2.3%; in the assay with Trypanosoma cruzi it was 5.19%; in assay [5], -1.6%. For the same molecule, the Percent Effect in assay [6] is 15.1%; in the assay filed under Homo sapiens, 46.9%; in [7] it was -0.493%; in assay [8] it was 16.1%; in assay [9], -15.9%.

With `CCN1CCN(C(=O)C(C)N2CCN(Cc3nccn3C)CC2)CC1` (stereo not given), the Percent Effect was -3.29% in [1]; 2.7% in assay [2]; -1.16% in assay [3]; 6.16% in assay [4]; 6.59% with Trypanosoma cruzi; -4.99% in assay [5]. Also, the Percent Effect was 1.08% in assay [6]; -7.4% in the assay filed under Homo sapiens; 0.99% in assay [7]; 3.66% in [8]; 2.46% in [9].

Consider `CCn1cc(CN2CCCN(C(=O)c3ccn(C)c(=O)c3)CC2)cn1`, for which the Percent Effect was -0.55% in assay [1]; 20.8% in [2]; -9.71% in [3]; -17.4% in assay [4]; 4.02% with Trypanosoma cruzi; -0.632% in assay [5]. Further, the Percent Effect in [6] is 10.9%; in the assay filed under Homo sapiens, 11.6%; in assay [7], 10.5%; in [8], 23.5%; in [9], -18.6%.

As to `COc1cc(C)nc(N2CCN(C(=O)c3ccc[nH]3)CC2)n1`, the Percent Effect was -5.18% in [1]; 10.8% in assay [2]; -2.76% in assay [3]; 14.9% in assay [4]; 3.68% with Trypanosoma cruzi; -5.21% in assay [5]. The Percent Effect in assay [6] is 4.14%; in the assay listed under Homo sapiens it was 17.1%; in assay [7] it was 1.48%; in assay [8], 6.17%; in assay [9], -10.1%.

Regarding `CCN(C(=O)CS(=O)(=O)Cc1cc(Cl)c2c(c1)OCCCO2)C1CC1`, the Percent Effect in [1] was 2.17%; in assay [2], 5.06%; in [3], -1.41%; in [4] it was -13.2%; in the assay on Trypanosoma cruzi it was -7.84%; in [5], 5.32%. Further, the Percent Effect in assay [6] is 7.62%; in the assay filed under Homo sapiens it was 8.01%; in assay [7], 3.45%; in [8] it was 16.5%; in [9], -6.8%.

In the case of `CCN(CC1CCOC1)C(=O)c1ccccc1NS(=O)(=O)CC` (stereo not given), the Percent Effect in assay [1] was -5.12%; in [2], 7.89%; in [3], -0.433%; in [4], -1.92%; in the assay on Trypanosoma cruzi, 1.03%; in [5], -1.08%. The Percent Effect was 6.34% in assay [6]; -2.41% in the assay filed under Homo sapiens; 7.39% in assay [7]; 18.5% in assay [8]; -4.83% in [9].

In the case of `O=C(Cc1ccc2c(c1)CCCC2)NCCc1ccccn1`, the Percent Effect was -2.72% in assay [1]; -7.89% in [2]; -4.68% in [3]; -1.25% in assay [4]; 0.0934% in the assay with Trypanosoma cruzi; 1.44% in [5]. Also, the Percent Effect in [6] was 16.2%; in the assay filed under Homo sapiens, 12.1%; in assay [7], 7.39%; in [8] it was 23.5%; in [9], -7.01%.

As for `Cc1ccc(C(=O)N2CCN(CCCSCC#N)CC2)o1`, the Percent Effect was -3.54% in assay [1]; -5.48% in assay [2]; 1.04% in assay [3]; 10.8% in [4]; 1.98% in the assay on Trypanosoma cruzi; -2.4% in assay [5]. In addition, the Percent Effect came to 6.42% in assay [6]; 18.1% in the assay filed under Homo sapiens; 4.17% in [7]; 11.1% in [8]; 0.208% in [9].

The values are drawn from ChEMBL document CHEMBL3988442, “University of Dundee, Small-Polar-MMV Screening Library” (2021).
